Columns and labels:
Conditions in all cases: concentration: 1 μM, replicates: in singlicate; n = 1
ULK2 = tested on: ULK2
ULK3 = tested on: ULK3
VEGFR2 = tested on: T1, VEGFR2
T1 construct: gene KDR

VPS34 = tested on: T2, VPS34
T2 construct: gene PIK3C3

VRK2 = tested on: VRK2
WEE1 = tested on: WEE1
WEE2 = tested on: WEE2
WNK1 = tested on: WNK1
WNK2 = tested on: WNK2
WNK3 = tested on: WNK3
WNK4 = tested on: WNK4
YANK1 = tested on: T3, YANK1
T3 construct: gene STK32A

YANK2 = tested on: T4, YANK2
T4 construct: gene STK32B

YANK3 = tested on: T5, YANK3
T5 construct: gene STK32C

YES = tested on: T6, YES
T6 construct: gene YES1

YSK1 = tested on: T7, YSK1
T7 construct: gene STK25

YSK4 = tested on: T8, YSK4
T8 construct: gene MAP3K19

ZAK = tested on: ZAK
ZAP70 = tested on: ZAP70
p38-alpha = tested on: T9, p38-alpha
T9 construct: gene MAPK14
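Note: KINOMEscan kinase panel screen.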

SMILES: CC(C)(C)c1ccc(-n2cnc3c(N)ncnc32)cc1 [SKF-97263]
- %Inh (ULK2): 4%
- %Inh (ULK3): 17%
- %Inh (VEGFR2): 11%
- %Inh (VPS34): 0%
- %Inh (VRK2): 9%
- %Inh (WEE1): 0%
- %Inh (WEE2): 2%
- %Inh (WNK1): 3%
- %Inh (WNK2): 0%
- %Inh (WNK3): 0%
- %Inh (WNK4): 0%
- %Inh (YANK1): 0%
- %Inh (YANK2): 11%
- %Inh (YANK3): 11%
- %Inh (YES): 6%
- %Inh (YSK1): 0%
- %Inh (YSK4): 15%
- %Inh (ZAK): 10%
- %Inh (ZAP70): 0%
- %Inh (p38-alpha): 0%

SMILES: C[C@H]1CC[C@@H](C(=O)Nc2ccccc2)CN1c1cc(-c2ccc3c(N)n[nH]c3c2)nc(N)n1 [GSK2283293]
- %Inh (ULK2): 0%
- %Inh (ULK3): 7%
- %Inh (VEGFR2): 0%
- %Inh (VPS34): 0%
- %Inh (VRK2): 19%
- %Inh (WEE1): 11%
- %Inh (WEE2): 14%
- %Inh (WNK1): 2%
- %Inh (WNK2): 0%
- %Inh (WNK3): 17%
- %Inh (WNK4): 28%
- %Inh (YANK1): 13%
- %Inh (YANK2): 0%
- %Inh (YANK3): 4%
- %Inh (YES): 10%
- %Inh (YSK1): 0%
- %Inh (YSK4): 16%
- %Inh (ZAK): 2%
- %Inh (ZAP70): 0%
- %Inh (p38-alpha): 0%

SMILES: CNc1nccc(-c2c(-c3ccc(F)cc3)ncn2C2CCN(C)CC2)n1 [SB-222903]
- %Inh (ULK2): 15%
- %Inh (ULK3): 0%
- %Inh (VEGFR2): 0%
- %Inh (VPS34): 0%
- %Inh (VRK2): 16%
- %Inh (WEE1): 0%
- %Inh (WEE2): 0%
- %Inh (WNK1): 0%
- %Inh (WNK2): 0%
- %Inh (WNK3): 0%
- %Inh (WNK4): 9%
- %Inh (YANK1): 0%
- %Inh (YANK2): 17%
- %Inh (YANK3): 6%
- %Inh (YES): 0%
- %Inh (YSK1): 0%
- %Inh (YSK4): 7%
- %Inh (ZAK): 0%
- %Inh (ZAP70): 0%
- %Inh (p38-alpha): 98.6%

SMILES: CCCc1ccc(S(=O)(=O)NC2CCN(c3ccnc(Nc4ccc(OC)cc4)n3)C2)cc1 (centres unmarked) [GSK1379737]
- %Inh (ULK2): 0%
- %Inh (ULK3): 7%
- %Inh (VEGFR2): 0%
- %Inh (VPS34): 36%
- %Inh (VRK2): 4%
- %Inh (WEE1): 12%
- %Inh (WEE2): 0%
- %Inh (WNK1): 8%
- %Inh (WNK2): 0%
- %Inh (WNK3): 38%
- %Inh (WNK4): 45%
- %Inh (YANK1): 0%
- %Inh (YANK2): 0%
- %Inh (YANK3): 16%
- %Inh (YES): 5%
- %Inh (YSK1): 0%
- %Inh (YSK4): 30%
- %Inh (ZAK): 8%
- %Inh (ZAP70): 0%
- %Inh (p38-alpha): 10%
